Source: PubChem BioAssay
KB-3-1 tox: kills parental KB-3-1 adenocarcinoma cells | 400,000 tested, 1.4% active | KB-3-1 viability, CellTiter-Glo ATP luminescence, 72 h | Potency, µM (top dose mostly 46.1 µM), hits mostly cytotoxic | AID 1347075; also: nearly all actives have a fitted effect of over 60% in size
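Viability of parental KB-3-1 cells, measured by CellTiter-Glo luminescence, followed a 72 h incubation at 37 °C with pinned compounds in phenol-red-free DMEM containing 10% FBS.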
MCF10A rerep: induces DNA re-replication in MCF 10a normal breast cells; MCF 10A DNA re-replication, Hoechst nuclear intensity, 48 h; Potency, µM (highest dose often 46.1 µM), most hits filed as activators; 350,000 tested, 2.9% active; AID 624296; also: nearly all actives have a fitted effect of over 50% in size
HT1080 IDH1KD tx: kills HT-1080 cells with IDH1 knockdown. Potency, µM (doses to about 46.1 µM), most hits filed as cytotoxic. HT-1080 IDH1 knockdown viability, ATP luminescence, 48 h. AID 686971. 360,000 tested, 2% active
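After a 2 h attachment period, IDH1KD HT-1080 cells took pin-transferred compound for 48 h at 37 °C; ATP-based luminescence after 10 min room-temperature reagent incubation reported viability.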
HT1080-NT tox: kills 2HG-producing HT-1080-NT fibrosarcoma cells; 360,000 tested, 1.6% active; Potency, µM (doses to about 46.1 µM), most hits filed as cytotoxic; HT-1080-NT fibrosarcoma viability, CellTiter-Glo ATP luminescence, 48 h;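 also: NT is the 2HG producing partner of a matched IDH1 knockdown line; nearly all actives have a fitted effect of over 55% in size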
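Compounds were tested in concentration-response format on HT-1080-NT cells for 48 hours at 37 degrees C. Cell viability came from CellTiter-Glo luminescence; curves were classified by r2, response magnitude and activity.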
SW480 rereplic: induces DNA re-replication in SW480 colon adenocarcinoma cells; SW480 DNA re-replication, Hoechst DNA content imaging, 48 h; Potency, µM (top dose mostly 46.1 µM), actives largely listed as activators; 340,000 tested, 1.8% active; AID 624297; also: nearly all actives have a fitted effect of over 55% in size
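Readout is total intensity of Hoechst-stained nuclei, excited at 405 nm and collected at 500-530 nm. Compound treatment lasted 48 hr at 37 C in 5% CO2 before staining.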
KB-V1 cytotox: kills drug-selected multidrug resistant KB-V1 cells; Potency, µM (highest dose often 46.1 µM), usual class: cytotoxic; AID 1347076; KB-V1 MDR cells viability, CellTiter-Glo, 72 h; 400,000 tested, 3.4% active; also: nearly all actives have a fitted effect of over 60% in size
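Cytotoxicity via CellTiter-Glo luminescence after 72 h compound exposure at 37 degrees C. Cells: drug-selected KB-V1 line, DMEM phenol-red free plus 10% FBS. Compounds tested at multiple concentrations; normalized data fitted to concentration-effect curves.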
Hits are given with their value; i = inactive; ? = inconclusive; nt = no result given; [ ] = dose if it differs, or a comment. Sampled rows, rich in hits. Any-hit rate of the full collection: about 8%. Calls follow the shape of the dose curve; as a rule, active = well fitted curve in the direction sought with a large enough effect; inconclusive = small, poorly fitted or top-dose-only effect, or another doubt; inactive = no such curve, though single readings can be large; an effect the other way counts as inactive or inconclusive.

SMILES	KB-3-1 tox	MCF10A rerep	HT1080 IDH1KD tx	HT1080-NT tox	SW480 rereplic	KB-V1 cytotox
O=C(c1cc([N+](=O)[O-])ccc1Cl)N1c2ccccc2Sc2ccccc21	i	18.4µM	i	i	?	i
CCOc1ccc(NC(=O)CC2C(=O)N(c3ccc(F)cc3)C(=O)N2Cc2ccc(OC)c(OC)c2)cc1 (stereo not given)	i	nt	nt	nt	nt	i
CCOC(=O)C1=C(N)n2c(s/c(=C\c3cccs3)c2=O)=C(C(=O)OCC)C1c1cccs1 (stereo not given)	10µM	?	2.6µM	?	?	13µM
Cc1occc1C(=O)N/N=C/C=C/c1ccccc1	i	i	i	i	i	i
CN(C)C/C=C/C(O)(c1ccccc1)c1ccccc1	i	16µM	i	i	i	i
Cc1ccc(NC(=O)c2nc(S(C)(=O)=O)ncc2N(Cc2ccco2)Cc2ccco2)cc1C	i	nt	nt	nt	nt	i
CCOC(=O)c1c(NC(=O)c2cc(=O)c3ccc(C)cc3o2)sc(C)c1C	i	nt	nt	nt	nt	i
O=C(Cc1ccc[nH]c1=O)c1ccc(F)cc1	i	nt	nt	nt	nt	i
O=C(c1cccn2c(=O)c3cc(Cl)ccc3nc12)N1CCN(Cc2ccc3c(c2)OCO3)CC1	?	10.3µM	i	i[9.24 µM]	18.4µM	i
COc1ccc(CCCNC(=O)C2Cc3c(-c4cccc(NC(C)=O)c4)ccnc3O2)cc1 (stereo not given)	6.5µM	nt	?	?	nt	?
NNC(=O)c1oc2nc(-c3ccc(Cl)cc3)cc(-c3ccccc3)c2c1N	?	8.2µM	?	i	23.1µM	i
CCCCc1c(-c2ccccc2OC)ncn1CCc1ccc(OC)cc1	?	nt	?	16.4µM	nt	9.2µM
Cc1ccc(S(=O)(=O)Nc2ccc(SC(F)F)cc2)c(C)c1	i	?	i	i	i	16µM
COc1ccc(CNC(=O)c2cc3c(s2)-c2c(C)cccc2OC3)cc1	i	nt	nt	nt	nt	i
NNC(=O)CCn1c2ccccc2c2ccccc21	i	12µM	i	i	i	i
Cc1ccccc1NC(=O)c1sc2nc3c(c(-c4ccco4)c2c1N)CCCC3	i	?	i	i	16.4µM	i
CCCS(=O)(=O)c1ncc(Cl)c(C(=O)Nc2sc3c(c2C(=O)NCC)CCCC3)n1	?	nt	nt	nt	nt	i
CCOC(=O)C1(S(=O)(=O)c2ccc(Cl)cc2)CCN(Cc2ccc(C)cc2)CC1	?	?	?	?	i	21µM
CCOc1ccc(-c2nc(Cn3c(=O)cc(C)c4c(C)nn(-c5ccc(C)cc5)c43)c(C)o2)cc1	i	nt	nt	nt	nt	i
COc1ccccc1N1CCN(C(=O)c2ccc(-c3ccc(Cl)cc3)o2)CC1	4.6µM	?	5.2µM	7.3µM	?	?
COc1ccccc1NS(=O)(=O)c1cccc(NC(=O)c2[nH]c(C)c(C(C)=O)c2C)c1	?	?	i	i	i	?
Brc1cccc(-c2nc3c4ccccc4ccn3c2Cc2ccccc2)c1	i	nt	i	i	nt	i
Cc1c(Cl)c([N+](=O)[O-])nn1CC(=O)NCc1ccc(Cl)cc1	i	i	i	i	i	i
CC(C)OCCCn1c(=S)[nH]c2ccc(N3CCOCC3)cc2c1=O	?	i	i	i	i	6.5µM
Cc1ccc2cn[nH]c2c1[N+](=O)[O-]	i	i	i	i	i	i
SMILES	KB-3-1 tox	MCF10A rerep	HT1080 IDH1KD tx	HT1080-NT tox	SW480 rereplic	KB-V1 cytotox
CCOC(=O)c1cc2c(=O)n3ccccc3nc2n(Cc2ccco2)c1=NC(=O)c1cccc(F)c1	i	nt	nt	nt	nt	?
NNC(=O)C(=O)Nc1ccc(O)cc1	?	?	?	7.31µM	i	i
Cc1cccc(-n2c(SCc3ccc(C#N)cc3)nnc2-c2c[nH]c3ccccc23)c1	?	i	?	?	i	3.26µM
CCOc1ccc(C2C(C(=O)OC)=CN(C(C)c3ccccc3)C=C2C(=O)OC)cc1 (stereo not given)	i	16.4µM	i	i	?	?
CC(=O)Nc1cccc(OC(=O)COc2ccc(Br)cc2)c1	i	i	i	i	29.1µM	i
COc1ccc(-c2nc3ccccc3nc2-c2ccccc2)cc1	i	i	i	i	i	i
COc1ccc(C2=C(N)c3ccccc3C2=O)cc1	i	i	?	i	i	i
